We go through seven molecules from PubChem BioAssay (EPA / NIEHS).

Read-out in experiment [1]: TIMP metallopeptidase inhibitor 1 (TIMP1), TIMP1 (gene 7076)
The experiment is described as follows: BSK_hDFCGF_TIMP1: BioMAP Diversity Plus: hDFCGF Assay for TIMP metallopeptidase inhibitor 1 (TIMP1) Biomarker Activity (AID 2283062). As to conditions: primary human foreskin fibroblasts; actives raise or lower the signal. The method, boiled down: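 Bidirectional curve fitting against DMSO baseline yielded this endpoint, based on ELISA detection of TIMP-1 in primary human foreskin fibroblasts exposed to compound for 24 h.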

Read-out in experiment [2]: Monokine induced gamma interferon (MIG), CXCL9 (gene 4283)
The experiment is described as follows: BSK_hDFCGF_MIG: BioMAP Diversity Plus: hDFCGF Assay for Monokine induced gamma interferon (MIG) Biomarker Activity (AID 2283063). As to conditions: primary human foreskin fibroblasts; actives raise or lower the signal. The method, boiled down:
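Endpoint derived by bidirectional fitting relative to DMSO; MIG quantified via ELISA in primary human foreskin fibroblasts harvested 24 h after dosing.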

Read-out in experiment [3]: Matrix Metallopeptidase 1 (MMP1), MMP1 (gene 4312)
The experiment is described as follows: BSK_hDFCGF_MMP1: BioMAP Diversity Plus: hDFCGF Assay for Matrix Metallopeptidase 1 (MMP1) Biomarker Activity (AID 2283064). As to conditions: primary human foreskin fibroblasts; actives raise or lower the signal. In a few lines:
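Primary human foreskin fibroblasts exposed to chemicals for 24 h; MMP1 measured by ELISA. Cytotoxicity tracked by SRB staining in parallel cultures; bidirectional fit relative to DMSO.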

Read-out in experiment [4]: Plasminogen activator inhibitor-1 (PAI1), SERPINE1 (gene 5054)
The experiment is described as follows: BSK_hDFCGF_PAI1: BioMAP Diversity Plus: hDFCGF Assay for Plasminogen activator inhibitor-1 (PAI1) Biomarker Activity (AID 2283066). As to conditions: primary human foreskin fibroblasts; actives raise or lower the signal. The method, boiled down:
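PAI-1 levels, determined by ELISA, served as the endpoint in human foreskin fibroblast cultures exposed to compound for 24 h, with DMSO as baseline.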

Read-out in experiment [5]: Intercellular Adhesion Molecule 1 (ICAM1), ICAM1 (gene 3383)
The experiment is described as follows: BSK_KF3CT_ICAM1: BioMAP Diversity Plus: KF3CT Assay for Intercellular Adhesion Molecule 1 (ICAM1) Biomarker Activity (AID 2283067). The following applies: primary human keratinocytes with fibroblasts; actives raise or lower the signal. The method, boiled down:
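Bidirectional curve fitting against a DMSO baseline was applied to ICAM-1 ELISA signal from primary human skin co-cultures harvested 24 h after treatment, with SRB staining of parallel wells for overt cytotoxicity.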

Read-out in experiment [6]: Interferon-gamma inducible Protein 10 (IP10), CXCL10 (gene 3627)
The experiment in a line: BSK_KF3CT_IP10: BioMAP Diversity Plus: KF3CT Assay for Interferon-gamma inducible Protein 10 (IP10) Biomarker Activity (AID 2283068). The following applies: primary human keratinocytes with fibroblasts; actives raise or lower the signal. The method, boiled down:
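ELISA read-out of IP-10 after 24 h chemical dosing of human skin primary co-culture (keratinocytes, foreskin fibroblasts). Gain or loss of signal relative to DMSO, bidirectional curve fit.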

A short description of experiment [7]: BSK_KF3CT_SRB: Viability Assessment in the BioMAP Diversity Plus: KF3CT Assay (AID 2283069).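 Further: total protein by sulforhodamine B staining as a cytotoxicity measure; read 24 h after compound addition; fitted for both signal gain and loss against DMSO baseline.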 The following applies: primary human keratinocytes with fibroblasts. In a few lines:
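Human keratinocyte and foreskin fibroblast co-culture exposed to chemical for 24 h. Total protein measured in parallel cultures by 0.1% sulforhodamine B staining after 10% TCA fixation, read at 560 nm; bidirectional fit relative to DMSO.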

Read-out in experiment [8]: Interleukin-1 alpha (IL1a), IL1A (gene 3552)
The experiment is described as follows: BSK_KF3CT_IL1a: BioMAP Diversity Plus: KF3CT Assay for Interleukin-1 alpha (IL1a) Biomarker Activity (AID 2283070). As to conditions: primary human keratinocytes with fibroblasts; actives raise or lower the signal. In a few lines:
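Primary human keratinocyte plus foreskin fibroblast co-culture, dosed and measured at 24 h in 96-well plates. IL-1a level quantified by ELISA; bidirectional fit relative to DMSO.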

Read-out in experiment [9]: TIMP metallopeptidase inhibitor 2 (TIMP2), TIMP2 (gene 7077)
The experiment in a line: BSK_KF3CT_TIMP2: BioMAP Diversity Plus: KF3CT Assay for TIMP metallopeptidase inhibitor 2 (TIMP2) Biomarker Activity (AID 2283071). The following applies: primary human keratinocytes with fibroblasts; actives raise or lower the signal. In a few lines:
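Keratinocyte–fibroblast co-culture, 24 h exposure; TIMP-2 ELISA, DMSO-normalised bidirectional fit. Parallel SRB (0.1%, TCA-fixed, 560 nm) total-protein staining gauges cytotoxicity.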

Read-out in experiment [10]: C-C motif chemokine 2 (Homo sapiens) (UniProt P13500)
The experiment is described as follows: BSK_KF3CT_MCP1: BioMAP Diversity Plus: KF3CT Assay for Monocyte Chemoattractant Protein 1 (MCP1/CCL2) Biomarker Activity (AID 2283073). As to conditions: primary human keratinocytes with fibroblasts; actives raise or lower the signal. The method, boiled down:
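Biomarker MCP-1 is measured by ELISA in primary human keratinocytes co-cultured with foreskin fibroblasts, 24 h after chemical treatment; DMSO serves as the negative control and activity baseline.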

Read-out in experiment [11]: Matrix Metallopeptidase 9 (MMP9), MMP9 (gene 4318)
The experiment in a line: BSK_KF3CT_MMP9: BioMAP Diversity Plus: KF3CT Assay for Matrix Metallopeptidase 9 (MMP9) Biomarker Activity (AID 2283074).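 On AC50: MMP9 protein level quantified by ELISA in the co-culture.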 As to conditions: primary human keratinocytes with fibroblasts; actives raise or lower the signal. The method, boiled down:
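Human keratinocyte and foreskin fibroblast co-culture exposed to chemicals for 24 h; MMP9 biomarker measured by ELISA, bidirectional fitting relative to DMSO; cytotoxicity tracked by SRB total protein staining in parallel cultures.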

Read-out in experiment [12]: urokinase plasminogen activator (uPA), PLAU (gene 5328)
The experiment in a line: BSK_KF3CT_uPA: BioMAP Diversity Plus: KF3CT Assay for urokinase plasminogen activator (uPA) Biomarker Activity (AID 2283075). As to conditions: primary human keratinocytes with fibroblasts; actives raise or lower the signal. The method, boiled down: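 Primary human keratinocyte/foreskin fibroblast co-culture exposed to chemical; uPA measured by ELISA at 24 h. Bidirectional fit versus DMSO, with parallel SRB total-protein staining for cytotoxicity.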

Read-out in another experiment: CD40, CD40 (gene 958)
The experiment in a line: BSK_LPS_CD40: BioMAP Diversity Plus: LPS Assay for CD40 Biomarker Activity (AID 2283076). The following applies: primary human HUVEC with PBMC; actives raise or lower the signal. The method, boiled down: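 Using a multiplexed primary human co-culture (umbilical vein endothelium plus PBMC), CD40 was read by ELISA 24 h after dosing, with cytotoxicity tracked by sulforhodamine B staining of parallel cultures and activity fitted bidirectionally versus DMSO.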

Read-out in experiment [13]: E-selectin (Homo sapiens) (UniProt P16581)
The experiment is described as follows: BSK_LPS_Eselectin: BioMAP Diversity Plus: LPS Assay for Eselectin Biomarker Activity (AID 2283077). As to conditions: primary human HUVEC with PBMC; actives raise or lower the signal. The method, boiled down:
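Dose chemical onto LPS-driven HUVEC/PBMC co-culture; after 24 h, run ELISA for E-selectin; fit up- and down-going responses relative to DMSO control.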

Read-out in experiment [14]: Interleukin-8 (IL8), CXCL8 (gene 3576)
The experiment is described as follows: BSK_LPS_IL8: BioMAP Diversity Plus: LPS Assay for Interleukin-8 (IL8) Biomarker Activity (AID 2283078). As to conditions: primary human HUVEC with PBMC; actives raise or lower the signal. In a few lines:
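In this LPS system, chemical-treated human umbilical vein endothelium/PBMC co-cultures were harvested at 24 h for IL-8 ELISA.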

Experiment [15] can be described thus: BSK_LPS_SRB: Viability Assessment in the BioMAP Diversity Plus: LPS Assay (AID 2283079).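 Further: total protein by sulforhodamine B absorbance as a cytotoxicity measure; measured one day after compound addition; fitted in both directions against DMSO so loss or gain of signal counts.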 The following applies: primary human HUVEC with PBMC. In a few lines:
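Cytotoxicity endpoint in human endothelial–PBMC co-culture: 24 h exposure, then SRB (0.1%) staining, 560 nm read.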

Read-out in experiment [16]: Interleukin-1 alpha (IL1a), IL1A (gene 3552)
The experiment in a line: BSK_LPS_IL1a: BioMAP Diversity Plus: LPS Assay for Interleukin-1 alpha (IL1a) Biomarker Activity (AID 2283080). The following applies: primary human HUVEC with PBMC; actives raise or lower the signal. The method, boiled down: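 Primary human HUVEC and PBMC co-culture stimulated with LPS is dosed and harvested at 24 h. Both increases and decreases in ELISA-measured IL-1a are scored relative to DMSO.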

Read-out in experiment [17]: Monocyte Chemoattractant Protein-1 (MCP1), CCL2 (gene 6347)
The experiment is described as follows: BSK_LPS_MCP1: BioMAP Diversity Plus: LPS Assay for Monocyte Chemoattractant Protein-1 (MCP1) Biomarker Activity (AID 2283081).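 On AC50: secreted MCP-1 protein quantified by ELISA in culture supernatant.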 The following applies: primary human HUVEC with PBMC; actives raise or lower the signal. In a few lines:
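Values derive from bidirectional fitting against DMSO of ELISA-measured MCP-1 in a human primary endothelial and mononuclear cell co-culture, 24 h after chemical addition under LPS activation.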

Activity calls are given as the source filed them. How the source made its calls: active means hit-call score of the fitted dose curve at least 0.9, where 1 is the maximum; inactive means score below 0.9.

Chain of E-selectin (Homo sapiens) (P16581 whole entry, looked up): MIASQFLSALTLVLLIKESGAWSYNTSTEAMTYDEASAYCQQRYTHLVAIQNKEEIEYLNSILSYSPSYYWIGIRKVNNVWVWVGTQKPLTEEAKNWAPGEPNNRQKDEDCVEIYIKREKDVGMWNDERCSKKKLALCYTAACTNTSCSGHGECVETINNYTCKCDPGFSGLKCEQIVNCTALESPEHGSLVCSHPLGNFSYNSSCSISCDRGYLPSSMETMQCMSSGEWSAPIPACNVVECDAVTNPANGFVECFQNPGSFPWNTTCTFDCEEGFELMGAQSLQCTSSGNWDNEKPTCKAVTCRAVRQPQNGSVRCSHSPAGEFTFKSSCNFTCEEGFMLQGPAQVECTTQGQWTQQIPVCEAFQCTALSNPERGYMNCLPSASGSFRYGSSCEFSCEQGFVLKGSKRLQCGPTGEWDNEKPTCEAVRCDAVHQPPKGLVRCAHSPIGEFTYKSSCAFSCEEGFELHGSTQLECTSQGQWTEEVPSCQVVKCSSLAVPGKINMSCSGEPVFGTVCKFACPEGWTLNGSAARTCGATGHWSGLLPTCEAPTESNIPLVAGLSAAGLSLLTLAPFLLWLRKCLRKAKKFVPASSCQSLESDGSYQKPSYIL

Consider `CN(C)C(=O)Nc1ccc(Cl)c(Cl)c1`, for which the result in experiment [1], in experiment [2], in experiment [3], in experiment [4], in experiment [5] and in experiment [6] was inactive. Moreover, the result in experiment [7], in [8], in experiment [9], in experiment [10], in [11] and in experiment [12] was inactive. The outcome was “inactive” with CD40, CD40 (gene 958); “inactive” in [13]; “inactive” in experiment [14]; “inactive” in [15]; “inactive” in experiment [16]; “inactive” in experiment [17].

For the molecule `Oc1ccc(C(c2ccc(O)cc2)C(Cl)(Cl)Cl)cc1`, the AC50 was 14.5 µM (active) in [1]; 26.7 µM (active) in [2]; 29.7 µM (active) in experiment [3]; 25.4 µM (active) in [4]; 36.4 µM (active) in experiment [5]; 33.2 µM (active) in [6]. In addition, the AC50 in [7] is 24.1 µM (active); in [8], 32.9 µM (active); in experiment [9], 20.7 µM (active); in [10] it was 20 µM (active); in [11] it was 24.6 µM (active); in experiment [12] it was 31.8 µM (active). In addition, the AC50 with CD40, CD40 (gene 958) is 24.9 µM (active); in experiment [14], 14.9 µM (active); in experiment [15], 17 µM (active); in experiment [16], 24.8 µM (active); in experiment [17], 33.9 µM (active).

As to `CCCN(CCC)c1c([N+](=O)[O-])cc(C(F)(F)F)c(N)c1[N+](=O)[O-]`, the AC50 in [1] is 30.2 µM (active); in experiment [2] it was 35.9 µM (active); in experiment [3] it was 35.5 µM (active); in experiment [4] it was 20 µM (active); in [5], 36 µM (active); in experiment [6], 34.7 µM (active). Further, the AC50 in [7] was 31.3 µM (active); in experiment [8] it was 31.3 µM (active); in experiment [9], 30.6 µM (active); in experiment [10], 30.5 µM (active); in experiment [11] it was 33.6 µM (active); in [12], 37.3 µM (active). Further, the AC50 in [15] was 13.8 µM (active). Further, the outcome in the experiment with CD40, CD40 (gene 958) was “inactive”; in experiment [13] it was “inactive”; in experiment [14], “inactive”; in [16], “inactive”; in experiment [17], “inactive”.

On to `C=CCOC(Cn1ccnc1)c1ccc(Cl)cc1Cl` (centres undefined), for which the AC50 is 30 µM (active) in [1]; 13.9 µM (active) in [4]; 5.07 µM (active) in [6]; 22.2 µM (active) with CD40, CD40 (gene 958). The result in experiment [2], in experiment [3], in [5], in experiment [7], in experiment [8] and in experiment [9] was inactive. Also, the outcome in experiment [10], in [11], in experiment [12], in experiment [13], in [14] and in experiment [15] was inactive. Further, the outcome in experiment [16] and in experiment [17] was inactive.

Regarding `COC(=O)c1ccc(CNS(C)(=O)=O)cc1S(=O)(=O)NC(=O)Nc1nc(OC)cc(OC)n1`, the result in experiment [1], in [2], in experiment [3], in experiment [4], in experiment [5] and in experiment [6] was inactive. Moreover, the result in experiment [7], in experiment [8], in experiment [9], in experiment [10], in [11] and in experiment [12] was inactive. The outcome is “inactive” with CD40, CD40 (gene 958); “inactive” in [13]; “inactive” in experiment [14]; “inactive” in [15]; “inactive” in experiment [16]; “inactive” in [17].

For the molecule `C#CCOC(=O)[C@@H](C)Oc1ccc(Oc2ncc(Cl)cc2F)cc1`, the result in experiment [1], in experiment [2], in experiment [3], in experiment [4], in experiment [5] and in [6] was inactive. Besides, the outcome in [7], in experiment [8], in experiment [9], in [10], in experiment [11] and in [12] was inactive. The outcome was “inactive” in the experiment with CD40, CD40 (gene 958); “inactive” in experiment [13]; “inactive” in [14]; “inactive” in experiment [15]; “inactive” in experiment [16]; “inactive” in [17].

Consider `CC(=O)[C@H]1CC[C@H]2[C@@H]3CCC4=CC(=O)CC[C@]4(C)[C@H]3CC[C@]12C`, for which the outcome in [1], in [2], in experiment [3], in [4], in experiment [5] and in experiment [6] was inactive. Also, the result in experiment [7], in experiment [9], in experiment [10], in experiment [11], in experiment [12] and in [16] was inactive. For the same molecule, the AC50 was 20 µM (active) with CD40, CD40 (gene 958); 25.3 µM (active) in experiment [13]; 20 µM (active) in experiment [14]; 8 µM (active) in [15]; 25 µM (active) in [17].
